From PubChem BioAssay (NCI)
This is part of a sample that, as a whole, favours compounds with a hit. Of some 83,000 tested, about 20% had one in any assay.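 Cell lines were cultured in 96-well plates, exposed to a single compound concentration, and assessed for percent growth 48 hours later.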 Values without a mark were called inactive. Active and inactive are the calls of the source.

What follows are molecules tested on A498 renal (assay: NCI-60 one-dose screen, 48 h (100 = growth as untreated, 0 = no growth, -100 = all killed)). Details: 10 µM unless noted.
Procedure: Growth inhibition of the A498 human tumor cell line is measured as a screen for anti-cancer activity. Cells are grown in 96 well plates and exposed to the test compound for 48 hours. Compounds are tested at a single concentration, which is 10^-5 M for most compounds. The reported endpoint is percent growth (GI% or GIPRCNT), where numbers from 0 - 100% represent growth inhibition, and numbers from -100% - 0 represent cell death. For example, a value of 40 represents 60% growth inhibition. A value of 0 means no net growth occurred over the course of the experiment. A value of -40 indicates 40% of cells at the beginning of the experiment died by the end of the experiment. A value of -100 means all cells are dead at the end of the experiment.
NCI-60 Human Tumor Cell Lines Screen was performed using the standard one-dose NCI protocol, which is described in more detail at https://dtp.cancer.gov/discovery_development/nci-60/default.htm.
Compounds with GIPRCNT values below 10 were considered active. Activity score was based on GIPRCNT using the following formula: […]
Score is 0 for GIPRCNT values of 100 or above, 50 for GIPRCNT values of 0, and 100 for GIPRCNT values of -100.

Row | SMILES | growth
1 | CC1(O)CCCCCC1 | 75.3%
2 | O=C1C=CC(=O)N1c1ccccc1 | 105%
3 | NNc1ccc(Cl)cc1Cl | 97.2%
4 | Cc1nn(CCO)c(C)c1N=[N+]([O-])c1c(C)nn(CCO)c1C | 105%
5 | O=C1C=CC(O)=CC1=P(c1ccccc1)(c1ccccc1)c1ccccc1 | 58.6%
6 | O=C1C(=O)c2cc([N+](=O)[O-])ccc2-c2ccccc21 | 110%
7 | Cc1nc([N+](=O)[O-])c(Sc2nncc(-c3ccccc3)n2)n1C | 107%
8 | CC1C(c2ccccc2)OCCN1C(=S)Nc1ccc(S(=O)(=O)N2CCCCC2)cc1 (stereo not given) | 99.3%
9 | C/C(=N\NC(=S)N1CC2CCC(CC2)C1)c1ccccn1 | -12.4% (active)
10 | Cn1ccc(=Nc2ccc(NC(=O)c3ccc(N=c4ccn(C)c5ccc([N+](=O)[O-])cc45)cc3)cc2)cc1 | 97.6%
11 | O=C1/C(=C/c2ccccc2)CCC/C1=C\c1ccccc1 | 84.6%
12 | Oc1ccc(Nc2ccc3ccccc3c2)cc1 | 94.1%
13 | COc1cc(/C=C2\SC(=S)N(/C=C/c3nc4ccccc4[nH]c3=O)C2=O)cc(OC)c1OC | 60%
14 | CCCOC(=O)c1nc(N(CC2CCCCC2)C(=O)NC)sc1/N=C/c1ccccc1 | 63.5%
15 | Clc1ccccc1C(c1ccccc1)(c1ccccc1)n1ccnc1 | 58.7%
16 | Clc1ccc(-n2ncc3c(NCCCN4CCOCC4)ncnc32)cc1 | 104%
17 | Oc1c(C(Nc2ccccc2)c2ccccc2)ccc2cccnc12 (stereo not given) | 78.7%
18 | CC12CCC(O)CC1=CCC1C2CCC2(C)C3=NN=CC3CC12 (stereo not given) | 124%
19 | CCCCCCCCCCCC[N+]1(CCCCCCCCCCCC)CCCC(C)C1 (stereo not given) | -88.4% (active)
20 | CCOC(=O)c1c(C)[nH]c2ccc(O)cc12 | 111%

Row | SMILES | growth
21 | Nc1ccc(Oc2ccccc2)c(Cl)c1 | 57.5%
22 | COC1=CC(=O)c2c(O)c3c(c(O)c2C1=O)CC(C)(O)OC3 (stereo not given) | 68.3%
23 | CC1(C)CCCC2=C1C(=O)N(SC(Cl)(Cl)Cl)C2=O | 120%
24 | CCOC(=O)c1cc(CC)sc1NC(=O)CC(C)=O | 98.7%
25 | CCN1CCCC(Nc2cc(C)nc(/N=C(/N)Nc3ccc(Cl)c(Cl)c3)n2)C1 (stereo not given) | -49.1% (active)
26 | O=[N+]([O-])c1ccc2c(c1)Cc1ccccc1-2 | 82.4%
27 | Oc1ccc2c(c1)CCc1ccccc1-2 | 68.6%
28 | O=C1c2ccccc2Cc2cccc(Cl)c21 | 64.3%
29 | Cn1c(-c2ccccc2)c(/C=C/C2=[N+](C)c3ccccc3C2(C)C)c2ccccc21 | 3.03% (active)
30 | c1ccc(-c2cc3cc4ccccc4cn3c2)cc1 | 96.3%
31 | CCCCCCCCCCCC[S+](C)CC(=O)[O-] (stereo not given) | 95.4%
32 | Cc1ccc2cccc(OC(=O)Nc3cccc(C(F)(F)F)c3)c2n1 | 66.3%
33 | CN1CCC(c2ccccc2)(c2ccccc2)C(=O)C1 | 106%
34 | COc1ccc(C(OCC2OC(n3ccc(NC(=O)c4ccccc4)nc3=O)C(O)C2O)(c2ccccc2)c2ccccc2)cc1 (stereo not given) | 52.8%
35 | OCCOSCCO | 120%
36 | CC1(C)N=c2cc3c(cc2N1c1ccc(Cl)cc1)=Nc1ccccc1N3c1ccc(Cl)cc1 | 26.7%
37 | Cc1cccc2c(N)c3ccccc3nc12 | -46.5% (active)
38 | OC(CSc1ccccc1)CN1CCN(c2ccc(Cl)cc2)CC1 (stereo not given) | 82.1%
39 | CN(Cc1ccccc1)c1ccc(SC#N)cc1 | 93%
40 | COc1ccc2nc3cc(Cl)ccc3c(NCCCCCN3CCCCC3)c2c1 | 19.7%
